# PKM2 act – PKM2 (human) enzyme activation. P14618. purified PKM2, Kinase-Glo ATP luminescence, activation; response scale: 0% is enzyme alone, no compound. Potency, µM (doses to about 57.5 µM), without a hit: at the top dose activation, usual class: activators. 260,000 compounds, 0.34% hits; note: potency is the fitted concentration of half-maximal effect; % is set by controls: 0 for no effect and ±100 for the full control effect; nearly all actives have a fitted effect of over 55% in size
#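 Kinase-Glo luminescence reports ATP generated from ADP (0.1 mM) and PEP (0.5 mM) by purified hPK-M2 after 1 h at room temperature, pH 7.2 imidazole buffer; intermediate enzyme activity allows detecting inhibitors and activators.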
# Mito fusion act – blocks mitochondrial division or promotes mitochondrial fusion | S. cerevisiae fusion-defective mutant growth rescue, CellTiterGlo 48 h | Potency, µM (top dose mostly 46.1 µM), for inactives: at the highest dose growth rescue (activation), usual class: activators | 320,000 compounds, 0.23% hits | AID 485298; note: potency is the fitted concentration of half-maximal effect; % of control where 0% means no effect; nearly all actives have a fitted effect of over 45% in size
#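 S. cerevisiae fusion-defective temperature-sensitive mutants (e.g. fzo1-1, mgm1-5) grown 48 h at 37C in YPEG (ethanol/glycerol non-fermentable) medium with 23 nl compound per well; growth rescue read as CellTiterGlo luminescence.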
# GLS inhibitor – glutaminase GLS (human) inhibition. GLS enzymatic activity, qHTS titration. Potency, µM (top dose mostly 45.5 µM), without a hit: at the top dose activity change, negative = inhibition, hits mostly inhibitors. AID 624170. O94925. 410,000 compounds, 0.21% hits; note: potency is the fitted concentration of half-maximal effect; % is set by controls: 0 for no effect and ±100 for the full control effect
# Target sequence (O94925 whole entry, looked up): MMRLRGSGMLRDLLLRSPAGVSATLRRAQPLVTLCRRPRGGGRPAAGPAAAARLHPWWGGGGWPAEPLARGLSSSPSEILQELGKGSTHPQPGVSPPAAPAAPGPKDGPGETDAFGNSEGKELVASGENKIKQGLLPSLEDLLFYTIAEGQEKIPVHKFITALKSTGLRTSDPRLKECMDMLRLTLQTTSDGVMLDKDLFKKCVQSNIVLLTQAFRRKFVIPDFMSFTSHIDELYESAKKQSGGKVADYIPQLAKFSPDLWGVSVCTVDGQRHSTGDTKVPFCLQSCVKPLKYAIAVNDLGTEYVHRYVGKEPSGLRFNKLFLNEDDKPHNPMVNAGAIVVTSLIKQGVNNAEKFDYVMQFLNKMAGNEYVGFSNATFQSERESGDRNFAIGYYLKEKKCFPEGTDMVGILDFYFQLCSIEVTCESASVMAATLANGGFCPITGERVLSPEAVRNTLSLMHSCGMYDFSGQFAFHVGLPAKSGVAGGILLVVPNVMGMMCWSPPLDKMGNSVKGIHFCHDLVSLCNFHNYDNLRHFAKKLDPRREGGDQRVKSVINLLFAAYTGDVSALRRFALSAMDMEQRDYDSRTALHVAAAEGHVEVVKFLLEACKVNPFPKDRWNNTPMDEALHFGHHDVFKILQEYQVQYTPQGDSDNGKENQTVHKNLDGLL
#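 Read-out is an Amplex red fluorescence increase coupled through glutamate oxidase and HRP, measured before and after 30 min room-temperature incubation. hKGA is in 45 mM KH2PO4 (pH 8.2) with 0.02% Tween-20; glutamine added as 1mM solution.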
# PLK1 PBD inh – blocks phosphopeptide binding to human PLK1 polo-box domain; AID 720504; P53350; Plk1 PBD binding of FITC phosphopeptide, fluorescence polarization; Potency, µM, for inactives: max response, negative = inhibition, actives largely listed as inhibitors; 360,000 compounds, 2.8% hits; note: potency is the fitted concentration of half-maximal effect; series mostly up to about 57 µM; % is set by controls: 0 for no effect and ±100 for the full control effect; nearly all actives have a fitted effect of over 65% in size
# GCN5L2 inh-1 – inhibitors of human GCN5L2 histone acetyltransferase | GCN5L2 HAT assay, ThioGlo1 CoA-SH fluorescence | Potency, µM (titrated, usually from 58.9 µM), without a hit: at the highest dose activity change, negative = inhibition, hits mostly inhibitors | 390,000 compounds, 0.21% hits | AID 504327; note: potency is the fitted concentration of half-maximal effect; % is set by controls: 0 for no effect and ±100 for the full control effect
#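 Titration-based screen in which CoA formation is detected via maleimide probe ThioGlo1 (50uM) turning fluorescent on thiol reaction; substrates H3(1-25) 75uM and acetyl-CoA 70uM, GCN5L2 20nM, 20 min incubation at room temperature.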
# VDR inh – blocks the human vitamin D receptor; Potency, µM, without a hit: max response, negative = inhibition, most hits filed as inhibitors; AID 504847; P11473; VDR-SRC2-3 peptide fluorescence polarization, 2 h; 400,000 compounds, 0.93% hits; note: potency is the fitted concentration of half-maximal effect; % is set by controls: 0 for no effect and ±100 for the full control effect
#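 Fluorescence polarization assay measuring small-molecule disruption of VDR binding to the coregulator peptide SRC2-3. Compounds were pin-transferred (23 nl) into the reagent mix and incubated 2 h at room temperature before reading.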
# GCN5L2 inh-2 – human KAT2A HAT inhibition, hit confirmation. shares compounds with GCN5L2 inh-1. GCN5L2 HAT, ThioGlo1 CoA fluorescence, 20 min. Potency, µM, actives largely listed as inhibitors. 140 compounds, 70% hits
# The depositor's hits bear a star; ? = inconclusive; . = no result given; [ ] = remark or other dose. In the library only some 3.4% were active in any assay of this set; here they are far more common. Calls come from the whole dose curve; as a rule, active = well fitted curve in the direction sought with a large enough effect; inconclusive = small, poorly fitted or top-dose-only effect, or another doubt; inactive = no such curve, though single readings can be large; an effect the other way counts as inactive or inconclusive.
SMILES,PKM2 act,Mito fusion act,GLS inhibitor,PLK1 PBD inh,GCN5L2 inh-1,VDR inh,GCN5L2 inh-2
O=C1C(Cl)=C(NCCc2ccccc2)C(=O)N1CCc1ccccc1,-9.8%,-0.2%,5.0%,-7.3%,-17.1%,-2.5%,.
COc1cc(/C=C(/C#N)c2nc3ccccc3[nH]2)ccc1OCC(=O)Nc1ccccc1C(C)C,2.7%,-2.5%,12.3%,-4.7%,?,0.3%,?
CCCC(CCC)C(N)=O,.,.,-5.1%,.,.,.,.
CC(C)c1ccc(S(=O)(=O)/N=C2\C=C(NS(=O)(=O)c3ccccc3)C(=O)c3ccccc32)cc1,.,?,-9.3%,23.8µM*,22.4µM*,79.4µM*,9.13*
COc1ccc(NC(=O)CSc2c3c(nc4ccc(Cl)cc24)CCCC3)cc1Cl,.,.,6.6%,.,-6.7%,-14.0%,.
CCN(CC)C(=O)N1CCN(S(=O)(=O)c2c(C)cc(C)cc2C)CC1,0.1%,3.0%,24.0%,-13.8%,2.5%,3.0%,.
COc1cccc(OCc2cc(C(=O)N3CCNC(=O)C3Cc3ccccc3)no2)c1 (stereo not given),.,2.2%,-1.3%,-8.3%,-5.7%,4.8%,.
O=C(NCc1cccnc1)c1cccc2c1C(=O)N(Cc1cccnc1)C2,11.4%,-0.1%,-0.5%,-6.6%,-2.7%,-13.3%,.
Cc1ccc([C@H]2C(C(=O)O)=CC[C@@H](c3ccc(Cl)cc3)N2S(=O)(=O)c2ccc(C)cc2)cc1,.,.,22.3%,?,14.1µM*,-9.2%,?
C=CCOC(=O)c1cc(-c2ccc(/C=C3\C(=O)NC(=O)C(C#N)=C3C)o2)ccc1Cl,3.3%,9.0%,-27.5%,5.97µM*,25.1µM*,25.1µM*,5.13*
O=C(OCCN1C(=O)c2cccc3c(N4CCOCC4)ccc(c23)C1=O)c1cccc(Cl)c1,2.9%,8.0%,-4.5%,21.2µM*,?,9.5%,?
Cc1sc2ncn(CC(=O)N(C)c3ccc(C(C)C)cc3)c(=O)c2c1S(=O)(=O)N1CCC(C)CC1,.,.,-3.7%,.,-5.2%,-17.8%,.
COc1ccc(C(=O)N/N=C/c2ccc3cccc(OCc4ccccc4)c3n2)cc1,-2.3%,-1.3%,8.2%,0.6%,?,-13.7%,22.9*
Cc1ccc(S(=O)(=O)N2[C@@H](c3ccc(Br)cc3)C(C(=O)O)=CC[C@H]2c2ccc(Cl)c(Cl)c2)cc1,.,.,3.5%,23.8µM*,28.2µM*,?,12.9*
CCOc1ccc(-n2c(C)cc(/C=C3/C(=N)N4C(=NC3=O)SN=C4S(C)(=O)=O)c2C)cc1,-7.8%,15.8%,18.9%,18.9µM*,31.6µM*,?,?
CC(=O)N(CC(O)CN(C(C)=O)c1c(I)c(C(=O)NC[C@@H](O)CO)c(I)c(C(=O)NC[C@@H](O)CO)c1I)c1c(I)c(C(=O)NC[C@@H](O)CO)c(I)c(C(=O)NC[C@@H](O)CO)c1I,.,.,?,.,-25.9%[21.4 µM],-6.8%,.
O=C(OCCCOC(=O)c1ccccc1O)c1ccccc1O,-0.4%,2.4%,.,.,-5.8%,.,.
CCOC(=O)Cc1csc(NC(=O)CSc2nnnn2-c2ccc(C)c(C)c2)n1,17.0%,-1.6%,-11.1%,-5.7%,?,-1.3%,?
Fc1ccc(Cc2nnc(-c3cccs3)o2)cc1,-8.4%,0.6%,-10.6%,-2.2%,-3.3%,-4.9%,.
COc1ccc2c(C(=O)NCCCCO)c(-c3ccc(S(C)(=O)=O)cc3)sc2c1,.,.,2.7%,-29.7%,?,-0.1%,36.3*
O=C(/C=C/c1ccco1)Nc1scc(-c2ccccc2)c1C(=O)O,-14.8%,-3.9%,18.5%,?,?,-15.0%,?
COc1ccccc1CCc1nnc(CCC(=O)NC(C)Cc2cccs2)o1 (stereo not given),-3.3%,-0.4%,7.2%,-15.1%,0.0%,10.6%,.
CN(C)/C=C1\C=C2C(=O)c3ccccc3N2C1=O,4.1%,1.8%,-10.6%,461.5%,17.8µM*,4.1%,36.3*
O=C1ON=C(c2ccc(Cl)cc2)/C1=C/c1ccc(O)cc1,?,24.9%,?,0.474µM*,?,?,25.7*
Cc1ccc(C2(SCC(N)C(=O)O)c3ccccc3-c3ccccc32)cc1 (stereo not given),.,.,-6.8%,-8.1%,.,-12.8%,.
SMILES,PKM2 act,Mito fusion act,GLS inhibitor,PLK1 PBD inh,GCN5L2 inh-1,VDR inh,GCN5L2 inh-2
O=C(Nc1ccc(-c2nc3ccccc3s2)c(O)c1)C1=COCCO1,2.4%,9.1%,-11.5%,-14.8%,25.1µM*,?,22.9*
Cc1nc2ccc(NC(=O)c3cc([N+](=O)[O-])cc([N+](=O)[O-])c3Cl)cc2s1,2.1%,-32.0%,-18.0%,2.67µM*,?,?,8.13*
CC(=O)OC(C(=O)Nc1nccs1)c1ccccc1 (stereo not given),-0.2%[11.5 µM],1.7%,-1.8%,7.5%,0.8%,19.5%,.
O=C(CSc1nc2ccccc2s1)Nc1cc(C(=O)O)cc(C(=O)O)c1,-4.2%,-6.2%,-2.7%,?,20µM*,-15.6%,?
Cc1nc(N2CCOCC2)c2nc(-c3ccccc3)n(C(C)CN(C)C)c2n1 (stereo not given),-7.2%,.,.,.,.,.,.
O=C(NC(=S)Nc1ccccc1N1CCCC1)c1cccc(F)c1,-2.0%,-2.0%,14.2%,?,-20.8%,-1.1%,.
O=C1O/C(=C/c2ccccc2)c2ccccc21,7.4%,-1.1%,1.0%,6.7%,-6.6%,4.2%,.
COc1ccc(CCn2c(O)cc3nn(-c4nc5ccccc5s4)c(=O)c-3c2C)cc1,7.2%,-2.6%,0.0%,-24.6%,25.1µM*,-5.0%,?
COc1ccc(CC(=O)n2[nH]c(=O)ccc2=O)cc1OC,8.91µM*,-1.8%,10µM*,6.7µM*,?,44.7µM*,36.3*
CCOC(=O)c1c(S(=O)(=O)NCC(=O)N2CCN(c3ccc(F)cc3)CC2)c(C)n(C)c1C,.,-0.9%,9.8%,-16.2%,-1.7%,13.1%,.
Cc1cc(N2C(=O)C(O)=C(C(=O)c3cc4ccccc4o3)C2c2cccc(Br)c2)no1 (stereo not given),.,9.6%,?,26.7µM*,?,?,?
COC(=O)[C@]1(C)N[C@H](c2ccc(SC3CCCCC3)c(OC)c2)[C@@H]2C(=O)N(C)C(=O)[C@@H]21,.,7.5%,1.2%,3.6%,-3.1%,-23.0%,.
C[n+]1ccccc1/C=C/c1ccc(C#N)cc1,-0.9%,-0.9%,1.9%,?,?,-0.2%,28.9*
CC(=O)n1cc(N(C(=O)CCl)c2ccccc2)c2ccccc21,-0.2%,-14.5%,-13.1%,-10.5%,0.2%,?,.

# Source: PubChem
